These results are taken from PubChem BioAssay AID2384 (Southern Research Specialized Biocontainment Screening …, 2010).

For orientation: inhibition means how much of the control response was suppressed.

In all, about 2,300 compounds went through this assay and about 1,100 (48%) were called active. No rule for the calls is given here. The set was probably picked from earlier hits. This is one part of the list. Entries with a potency or affinity are not part of this list.

The assay can be described thus: inhibitors in S. typhi counter-screen strain, dose response, counter-screen for PhoP regulon inhibitor project, fluorescence, 4 h (AID 2384). The settings on record: S. typhi GFP reporter counter-screen; series mostly up to 150 µM.
As for `CCc1c(C)nc2cc(-c3cc(OC)cc(OC)c3)nn2c1N1CCCC1`, the inhibition entry is “inactive”.

`CCN1CCc2c(C#N)c(NCc3ccccc3)nc(NCCO)c2C1`: the inhibition entry is “inactive”. For `Cc1[nH]nc2c1C(C1CC=CCC1)C(C#N)=C(N)O2` (centres undefined), the inhibition result is “inactive”. On to `C#CC(=O)N(c1cccc(OC)c1)C(C(=O)NC1CCCC1)c1cccs1` (centres undefined), for which the inhibition entry is “inactive”. The result for `COc1ccc(-c2nc3ccc(C(=O)NCC(OC)OC)cc3nc2-c2ccc(OC)cc2)cc1` reads “inactive”. As to `COCCCNC(=O)c1cc(OC)c(OC)c(OC)c1`, the inhibition entry is “inactive”. The result for `O=C(CCCc1ccccc1)Nc1cccnc1` reads “inactive”; that for `CCOCCCNC(=O)C(c1ccc(OC)cc1)N(Cc1cccs1)C(=O)c1ccccn1` (centres undefined), “inactive”. Consider `COc1ccc(CCC(=O)NCc2cn3ccccc3n2)cc1`, for which the inhibition result was “inactive”. The result for `S=C(Nc1ccccc1Cl)N(Cc1ccccc1)Cc1ccccn1` reads “inactive”.

On to `O=c1c2ccccc2ncn1Cc1ccc(Cl)cc1`, for which the inhibition result is “inactive”. As for `CCOC(=O)CSc1nnc2c(n1)C1(C)CCC2C1(C)C` (centres undefined), the inhibition entry was “inactive”. In the case of `O=C(O)/C=C/c1cn(-c2ccccc2)nc1-c1cc2ccccc2oc1=O`, the inhibition result is “inactive”.

`Cc1cccc(OCC(=O)NNc2c3ccccc3nc3ccccc23)c1`: the inhibition result is “inactive”. Regarding `Cc1ccc(OCC(=O)N2CCN(S(C)(=O)=O)CC2)cc1`, the inhibition entry was “inactive”. With `CCC(C)(C)NC(=O)COc1ccc(C(=O)c2ccccc2)cc1`, the inhibition entry was “inactive”. With `CCOc1ccc(NC(=O)CN(C)S(=O)(=O)c2cccs2)cc1`, the inhibition entry is “inactive”. The result for `COc1ccc(Cl)cc1S(=O)(=O)N1CCN(C(=O)c2ccco2)CC1` reads “inactive”; that for `CCOC(=O)N1CCN(CC(=O)Nc2ccc(F)cc2F)CC1`, “inactive”.

As to `CCOC(=O)N1CCN(C(=S)NC(=O)c2ccc(Br)cc2)CC1`, the inhibition entry is “inactive”. In the case of `CCOC(=O)c1ccc(S(=O)(=O)N2CCN(CCC#N)CC2)cc1`, the inhibition entry is “inactive”.

In the case of `COc1ccc(N(CCCN2C(=O)c3cccc4cccc(c34)C2=O)C(=O)c2cccnc2)cc1`, the inhibition entry was “inactive”. `C/C(=N\NC(=O)COc1ccccc1[N+](=O)[O-])c1cccs1`: the inhibition entry was “inactive”. As to `CCN(CC)c1cc(C)c2cc(NC(=O)c3ccccc3F)ccc2n1`, the inhibition result was “inactive”.

On to `CCn1cc(C(=O)O)c(=O)c2cc(F)c(N3CCN(C(=S)NC(=O)c4ccccc4F)CC3)cc21`, for which the inhibition result was “inactive”. Consider `CC1CCCN(C(=O)Cn2c(=O)oc3cc(S(=O)(=O)N4CCCCC4)ccc32)C1` (centres undefined), for which the inhibition entry was “inactive”. As to `O=C(Cn1c(=O)oc2cc(S(=O)(=O)N3CCCC3)ccc21)N1CCN(c2ccccc2F)CC1`, the inhibition result was “inactive”. Turning to `N=C1c2ccccc2CN1c1ncccn1`, the inhibition entry was “inactive”. `COCCCNc1c2c(nc3nnnn13)CCCC2`: the inhibition entry was “inactive”.

Take `CCN(CC)S(=O)(=O)c1ccc(N2CCOCC2)c(C(=O)O)c1`: the inhibition result was “inactive”. Turning to `CCN(CC)CCOC(=O)c1cc(Cl)c(N)cc1OC`, the inhibition entry was “inactive”. Consider `COc1ccc(C(CC(=O)O)NC(=O)C2CCCCC2)cc1` (centres undefined), for which the inhibition result is “inactive”. As for `COc1ccc(CCNC(=O)Cn2c(=O)n(CC3CCCO3)c(=O)c3ccccc32)cc1OC` (centres undefined), the inhibition entry is “inactive”. Turning to `COc1ccc(OC)c(-c2cc(C(=O)Nc3ccc(F)cc3F)no2)c1`, the inhibition entry is “inactive”. Regarding `Cc1nc(N2CCOCC2)c2c(C)c(C(=O)Nc3ccccc3C(F)(F)F)sc2n1`, the inhibition result was “inactive”. On to `O=C(Cn1nc(Cl)nc1Cl)c1ccc([N+](=O)[O-])cc1`, for which the inhibition entry is “inactive”. With `CC1CC(C)CN(S(=O)(=O)c2ccc3c(c2)oc(=O)n3CC(=O)N(C)Cc2ccccc2)C1` (centres undefined), the inhibition result was “inactive”. In the case of `Cc1cc(=O)n2nc(N3CCCC(C(=O)NC4CCCCC4C)C3)sc2n1` (centres undefined), the inhibition entry is “inactive”. On to `Cc1nnc(SCC(=O)Nc2cc(S(=O)(=O)N3CCCC3)ccc2Cl)s1`, for which the inhibition entry was “inactive”. The result for `CCOc1ccc(S(=O)(=O)N2CCC(C(=O)NCCN3CCOCC3)CC2)cc1C` reads “inactive”. For `CCCCCCCCn1ccc(=N)cc1`, the inhibition entry is “inactive”. The value for `CCN(CC)CCn1nc(C)nc1-c1ccccc1O` was “inactive”; that for `CCN1c2ccccc2NC2N=C(OC)C(c3ccccc3)C21` (centres undefined) was “inactive”; that for `O=C(Nc1ccc(F)cc1)c1ccc2snnc2c1` was “inactive”. In the case of `Clc1ccc(CN2CCN(/N=C/c3ccco3)CC2)cc1`, the inhibition entry is “inactive”. The value for `C=CCn1c(C)cc(C(=O)CSc2n[nH]c(N)n2)c1C` was “inactive”; that for `O=C(CCl)NC1CCCc2ccccc21` (centres undefined) was “inactive”. For the molecule `COc1ccc(NC(=O)N2CCc3ccccc32)cc1`, the inhibition entry is “inactive”.

`Cc1c(-n2cc(C(=O)c3ccccc3O)cc(C#N)c2=O)c(=O)n(-c2ccccc2)n1C`: the inhibition result is “inactive”. In the case of `Cc1c(NC(=O)OCc2ccccc2)c(=O)n(-c2ccccc2)n1C`, the inhibition result is “inactive”. With `Cc1csc2ncc(C(=O)Nc3ccon3)c(=O)n12`, the inhibition entry was “inactive”.

Consider `O=C(CCn1cccc1)Nc1ccc(OC(F)(F)F)cc1`, for which the inhibition entry is “inactive”. Consider `O=C(O)C1CCCCC1C(=O)NCCc1ccncc1` (centres undefined), for which the inhibition result is “inactive”. Take `N/C(=N\OC(=O)C(c1ccccc1)c1ccccc1)c1ccncc1`: the inhibition entry is “inactive”. The value for `COc1ccc(N(C(=O)c2cccnc2)S(=O)(=O)c2ccc(F)cc2)cc1` was “inactive”; that for `CCOC(=O)C(O)(NC(=O)c1cccnc1)C(F)(F)F` (centres undefined) was “inactive”; that for `O=C(Nc1ccc(S(=O)(=O)N2CCCC2)cc1)c1cccnc1` was “inactive”. With `N/C(=N\OC(=O)COc1ccc2ccccc2c1)c1ccccn1`, the inhibition result was “inactive”.

As to `O=C(O)c1[nH]c2ccc(Br)cc2c1CCN1C(=O)c2cccc([N+](=O)[O-])c2C1=O`, the inhibition entry is “inactive”.

Take `CCOC(=O)C(NC(C)=O)(OCc1ccc(F)cc1)C(F)(F)F` (centres undefined): the inhibition result is “inactive”. Consider `COc1cccc(/C=N/NC(=O)CNC(=O)CCc2ccccc2)c1O`, for which the inhibition entry is “inactive”.

On to `COc1ccc(C2CC(=O)N3CN(Cc4ccco4)CSC3=C2C#N)cc1` (centres undefined), for which the inhibition entry was “inactive”. With `C=CCNC(=O)NC(=O)COC(=O)/C(C#N)=C/c1ccc(OC)cc1`, the inhibition entry was “inactive”. Take `N/C(=N\OC(=O)N1CCOCC1)c1ccccc1`: the inhibition result was “inactive”. Regarding `O=C(Nc1cccc(OCC(=O)N2CCOCC2)c1)c1cccc([N+](=O)[O-])c1`, the inhibition result is “inactive”.

On to `CC(C)(C)c1ccc(NC(=O)COc2ccc(-n3ccnc3)cc2)cc1`, for which the inhibition entry was “inactive”. The value for `CCC(C)(c1ccc(C(=O)OC)s1)c1ccc(C(=O)OC)s1` was “inactive”. Take `CCOC(=O)C1CCN(Cc2nc(-c3ccc(OC)c(OC)c3)no2)CC1`: the inhibition result is “inactive”. As to `CC1=C([N+](=O)[O-])C(c2ccccc2)C2=C(N1)c1ccccc1C2=O` (centres undefined), the inhibition result is “inactive”. Regarding `CCSC1=NCN(CCCC(=O)O)CN1`, the inhibition entry is “inactive”. The result for `Cc1ccc(CNC(=O)CCC(=O)Nc2nnc(C)s2)cc1` reads “inactive”; that for `COc1ccc(CC(=O)Nc2ncc([N+](=O)[O-])s2)cc1OC`, “inactive”; that for `O=C(Nc1ccc(N2CCOCC2)cc1)c1ccc(S(=O)(=O)NCc2ccco2)cc1`, “inactive”. The value for `O=C(NCc1ccccn1)c1nc(Cn2ccc([N+](=O)[O-])n2)no1` was “inactive”; that for `CC(C)NC(=O)Nc1ccc(Br)cc1Cl` was “inactive”; that for `CCC1Oc2ccc(C)cc2N(CC(=O)NCC2COc3ccccc3O2)C1=O` (centres undefined) was “inactive”. The result for `CCS(=O)(=O)N1CCN(C(=O)c2ccco2)CC1` reads “inactive”. On to `CCCCOc1ccc(OCCNC(=O)c2ccco2)cc1`, for which the inhibition result was “inactive”.

Consider `CSCCC(NC(=O)c1ccc(Br)cc1)C(=O)O` (centres undefined), for which the inhibition entry was “inactive”.

For the molecule `CCOc1ccc(NC(=O)c2ccc(N)cc2)cc1`, the inhibition result is “inactive”. Turning to `CCCN(CCC)CC(=O)Nc1cccc2c1OCO2`, the inhibition entry was “inactive”. In the case of `Cc1nc2ccccn2c1/C(O)=C1\C(=O)C(=O)N(CCN2CCOCC2)C1c1cccnc1` (centres undefined), the inhibition entry is “inactive”. `COc1cccc(C(=O)N(CN2CCCC2=O)c2cc(C)on2)c1`: the inhibition entry was “inactive”. As for `CCCCCCC(=O)N(O)C1CC(=O)N(Cc2ccccc2)C1=O` (centres undefined), the inhibition result is “inactive”.

Turning to `COc1cc(C)nc(N2CCCC(C(=O)NCC(C)C)C2)n1` (centres undefined), the inhibition entry is “inactive”. For the molecule `CCN1C(=O)NC(c2ccccc2)C1=O` (centres undefined), the inhibition result was “inactive”. The value for `O=C(Cn1cnc2cc([N+](=O)[O-])ccc2c1=O)Nc1ccccc1Cl` was “inactive”. Regarding `O=C(Cn1cc(/C=C\[N+](=O)[O-])c2ccccc21)Nc1ccccc1`, the inhibition result is “inactive”. As for `O=[N+]([O-])c1ccc(CN2CCSCC2)cc1`, the inhibition entry is “inactive”. `CCOc1ccc2ccccc2c1C(=O)N[C@@H]1C(=O)N2[C@@H]1SC(C)(C)[C@@H]2C(=O)O`: the inhibition entry was “inactive”.

Consider `O=C(CN(CCc1ccccc1)C(=O)CNS(=O)(=O)c1ccc(F)cc1)NCC1CCCO1` (centres undefined), for which the inhibition entry was “inactive”. In the case of `CCOc1cc(C2NC(=O)N(C)C(C)=C2[N+](=O)[O-])ccc1OC(C)=O` (centres undefined), the inhibition entry is “inactive”.

As for `O=C(c1ccccc1F)N1C(=O)c2cccc3cccc1c23`, the inhibition result is “inactive”. Consider `COc1ccccc1/C=N/N1C(=O)c2cccc3cccc(c23)C1=O`, for which the inhibition result is “inactive”. Regarding `COCc1[nH]nc2c1C(c1ccc(OC)cc1)C(C#N)=C(N)O2` (centres undefined), the inhibition result was “inactive”. With `Cn1c(C(O)c2ccccc2F)nc(Cl)c1Cl` (centres undefined), the inhibition entry was “inactive”. Take `Cc1cc(Br)cc2cn[nH]c12`: the inhibition entry was “inactive”.

As for `CC(C)c1c(O)nc(SCC(=O)N2CCOCC2)[nH]c1=O`, the inhibition result was “inactive”. On to `Cc1cc(C(=O)Cn2cncn2)c(C)n1CCc1ccc(F)cc1`, for which the inhibition entry is “inactive”. Take `CC(C)(C)SCCNC(=O)c1ccccc1`: the inhibition result is “inactive”. Take `O=C1C2=C(Nc3ccccc3SC2c2ccco2)c2ccccc21` (centres undefined): the inhibition entry is “inactive”. As to `Brc1ccc2nc(-c3c[nH]c4ccccc34)cn2c1`, the inhibition result is “inactive”. For the molecule `c1csc(-n2nc3ccccc3n2)c1`, the inhibition result is “inactive”. Consider `CCNC(=S)Nc1cc(-c2ccc(Cl)cc2)[nH]n1`, for which the inhibition result is “inactive”. Take `O=S(=O)(Nc1ncccn1)c1ccc(NC(=S)Nc2ccccc2Cl)cc1`: the inhibition result is “inactive”. With `Cc1ccc(CCNC(=O)c2cc(S(=O)(=O)N3CCCCC3)c[nH]2)cc1`, the inhibition result is “inactive”. Take `O=c1c2ccccc2nc(COc2ccccc2)n1/N=C/c1ccc(O)cc1O`: the inhibition result is “inactive”. As for `O=C(N/N=C/c1c(Cl)nc2ccccn2c1=O)c1cccnc1`, the inhibition entry is “inactive”.

As for `COc1nnc(-c2ccc(N3CCOCC3)c(NC(=O)c3ccc(C)cc3)c2)c2ccccc12`, the inhibition entry is “inactive”. For the molecule `CC(C)(C)NC(=O)NC(=O)COC(=O)CCC1CCCC1`, the inhibition result is “inactive”. As for `COc1ccc(OC)c(CCNC(=O)CS(=O)(=O)Cc2nc(-c3ccccc3C)oc2C)c1`, the inhibition result was “inactive”.

For the molecule `COc1nccnc1NS(=O)(=O)c1ccc(N=Cc2c(C)[nH]n(-c3ccc(C)c(C)c3)c2=O)cc1`, the inhibition result was “inactive”. As to `COc1ccc(NC(=O)c2cc(Br)c(Br)s2)cn1`, the inhibition result was “inactive”.

In the case of `COc1cc2[nH]c(=S)n(CC3CCCO3)c(=O)c2cc1OC` (centres undefined), the inhibition result was “inactive”.
